20 molecules from PubChem BioAssay (Tox21) can be followed below.

A short description of test [1]: qHTS RealTime-Glo MT Cell Viability Assay in HEK293 cells - 0 hour (AID 1224880). Also: top concentration of the series differs between compounds; nearly all actives have a fitted effect of over 45% in size. Summed up:
(§1)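 Kinetic, non-lysing viability readout. Seed HEK293 (600/well) with reagent, incubate 5 h at 37 C/5% CO2, pin 23 nL compound in DMSO, incubate at 37 C, read luminescence at 0, 8, 16, 24, 32, 40 h.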
In general terms: Quantitative high-throughput screening tests each substance at several concentrations.

A short description of test [2]: A CellTox Green Cytotoxicity Assay to monitor cytotoxicity in HEK293 cells - 32 hour (AID 1224881). Also: nearly all actives have a fitted effect of over 40% in size. The method in brief: (§2)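 Real-time, in one plate: 600 HEK293 cells/well with dead-cell DNA dye, pinned compound after 5 h, 37 C incubation over 40 h; viable cells give no appreciable fluorescence.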
Test [3] in a line: A CellTox Green Cytotoxicity Assay to monitor cytotoxicity in HepG2 cells - 0 hour (AID 1224882). Also: nearly all actives have a fitted effect of over 35% in size. Summed up:
(§3)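 Cytotoxicity was tracked as dead-cell DNA fluorescence in HepG2 cells treated with test compounds at 37 C; each time-point value comes from one kinetic series spanning 0, 8, 16, 24, 32 and 40 h.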

A short description of test [4]: A CellTox Green Cytotoxicity Assay to monitor cytotoxicity in HepG2 cells - 32 hour (AID 1224883). Also: nearly all actives have a fitted effect of over 50% in size. Also: potency is read from the fitted curve at half-maximal effect. Summed up: as §3
Test [5] is described as follows: qHTS RealTime-Glo MT Cell Viability Assay in HepG2 cells - 16 hour (AID 1224885). Also: nearly all actives have a fitted effect of over 50% in size. Summed up:
(§4)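 Compound treatment began 5 h after plating HepG2 cells (600/well) with NanoLuc luciferase and prosubstrate. Plates stayed at 37 C for 40 h; luminescence was captured at six time points, 0 h through 40 h.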

Test [6] in a line: qHTS RealTime-Glo MT Cell Viability Assay in HEK293 cells - 24 hour (AID 1224886). Also: top concentration of the series differs between compounds; nearly all actives have a fitted effect of over 50% in size. Summed up: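 Quantitative high-throughput screen of the Tox21 10K library in HEK293: cells and RealTime-Glo reagents plated together, compound added at 5 h, luminescence monitored through 40 h at 37 C.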
A short description of test [7]: qHTS RealTime-Glo MT Cell Viability Assay in HEK293 cells - 8 hour (AID 1224887). Also: top concentration of the series differs between compounds; nearly all actives have a fitted effect of over 50% in size. Summed up: as §1
Test [8] in a line: A CellTox Green Cytotoxicity Assay to monitor cytotoxicity in HEK293 cells - 16 hour (AID 1224888). Also: nearly all actives have a fitted effect of over 35% in size. Summed up:
as §2

Test [9] is described as follows: A CellTox Green Cytotoxicity Assay to monitor cytotoxicity in HEK293 cells - 8 hour (AID 1224884). Also: nearly all actives have a fitted effect of over 35% in size. Summed up: as §2
A short description of test [10]: qHTS RealTime-Glo MT Cell Viability Assay in HepG2 cells - 0 hour (AID 1224889). Also: nearly all actives have a fitted effect of over 50% in size. The method in brief:
as §4

Unmarked numbers belong to inactive results. Results filed as inconclusive are left out. The source made the active and inactive calls. Calls follow the shape of the dose curve; as a rule, active = well fitted curve in the direction sought with a large enough effect in the repeat runs; inconclusive = weak or mixed curves; inactive = no such curve, though single readings can be large; an effect the other way counts as inactive or inconclusive.

For `OCCCCC(O)CO` (configuration not stated), the Potency entry in [1], in [2], in test [4], in test [6] and in [7] was “inactive” in each case. Besides, the call in test [3], in [5] and in test [8] was inactive.
Consider `CN(C)C(=O)CNC(=O)Cc1ccccc1`, for which the Potency result in test [1], in test [2], in test [9], in test [6] and in test [10] was “inactive” throughout. Further, the outcome in test [3], in test [5] and in [8] was inactive.
Regarding `CC1(CO)CN(c2ccccc2)NC1=O` (configuration not stated), the Potency result in test [1], in test [2], in test [9], in test [6], in test [7] and in test [10] was “inactive” in each case. Also, the molecule was called inactive in test [3], in test [5] and in test [8].
Take `COc1cc2c(cc1OC)C(=O)CC2`: the Potency entry in test [1], in test [2], in test [4], in [6], in test [7] and in test [10] was “inactive” throughout. Moreover, the molecule was classed as inactive in [3], in [5] and in test [8].
As to `CCC(C)(CCC(C)C)C(=O)O` (configuration not stated), the Potency entry in test [1], in [2], in [4], in test [6] and in [7] was “inactive” each time. The call in test [3], in test [5] and in test [8] was inactive.
With `Cc1ccc2ccc(Cl)cc2n1`, the Potency result in [1], in [2], in test [9], in test [6], in test [7] and in test [10] was “inactive” throughout. The outcome in test [3], in [5] and in test [8] was inactive.
As to `CC(=O)/C=C/C1C(C)=CCC(C)C1(C)C` (configuration not stated), the Potency result in test [1], in test [2], in [4], in test [6], in test [7] and in test [10] was “inactive” throughout. For the same molecule, the call in [3], in test [5] and in test [8] was inactive.
`CC(COC(C)(C)C)OCCCO` (configuration not stated): the Potency entry in test [1], in test [2], in test [4], in [9], in [6] and in [10] was “inactive” in each case. For the same molecule, the result in test [3], in test [5] and in test [8] was inactive.
`CC(=O)Nc1cccc(C)c1`: the Potency entry in test [1], in test [2], in [4], in test [9] and in test [10] was “inactive” in each case. Moreover, the outcome in test [3], in test [5] and in test [8] was inactive.
As for `Cc1ccccc1C(=O)Nc1ccc(C(=O)N2CCCC(N(C)C)c3ccccc32)cc1` (configuration not stated), the Potency entry in test [1], in test [2], in test [9], in [7] and in test [10] was “inactive” in each case. Moreover, the result in test [3], in test [5] and in test [8] was inactive. In addition, the Potency in test [4] is 7.56 µM (active).
For the molecule `CC(C)C(=O)OCc1cccc(OC(=O)[C@@H]2N3C(=O)[C@@H](NC(=O)Cc4ccccc4)[C@H]3SC2(C)C)c1`, the Potency entry in [1], in [2], in test [9], in test [6], in [7] and in test [10] was “inactive” each time. The result in test [3], in test [5] and in test [8] was inactive.
As to `Cc1cc(C(C)(C)C)c(O)c(C)c1CC1=NCCN1`, the Potency result in test [1], in [2], in [4], in test [6] and in [10] was “inactive” throughout. In addition, the call in test [3], in test [5] and in [8] was inactive.
Turning to `C[C@@H](Oc1ccc(CNC(=O)c2cccnc2Oc2ccc3c(c2)OCO3)c(F)c1)C(=O)O`, the Potency result in test [1], in test [2], in test [4], in [9], in test [6] and in [7] was “inactive” each time. For the same molecule, in test [10], the Potency result was “inactive”. Moreover, the molecule was called inactive in test [5] and in test [8].
Consider `CCCCCCCCCC(C)=O`, for which the Potency entry in test [1], in test [2], in test [4], in test [6] and in test [10] was “inactive” each time. Moreover, the result in test [5] and in test [8] was inactive.
Turning to `COc1cc2c(cc1OC)[C@@H]1CC(=O)[C@@H](CC(C)C)CN1CC2`, the Potency entry in test [1], in [4], in test [9], in [6], in test [7] and in [10] was “inactive” in each case. For the same molecule, the molecule was classed as inactive in [3], in [5] and in test [8].
Take `COc1ccc(Br)c(C)c1`: the Potency result in test [1], in test [2], in test [4], in test [9], in [6] and in test [7] was “inactive” each time. In addition, the Potency result in test [10] is “inactive”. In addition, the molecule was called inactive in test [5] and in [8].
For the molecule `CC(C)=CCOC(=O)c1ccccc1`, the Potency result in [1], in test [2], in [6], in test [7] and in test [10] was “inactive” in each case. Further, the molecule was called inactive in test [5] and in [8].
For the molecule `CCCCCCCCSCC`, the Potency entry in [1], in test [2], in test [4], in [6], in test [7] and in test [10] was “inactive” throughout. Also, the molecule was called inactive in [5] and in test [8].
On to `CC(=O)Nc1ccc(S(=O)(=O)Nc2ccc([N+](=O)[O-])cc2)cc1`, for which the Potency result in test [1], in test [2], in test [9], in [6], in test [7] and in [10] was “inactive” throughout. Also, the outcome in [5] and in test [8] was inactive.
As to `COc1ccc(OC)c(Cl)c1`, the Potency result in [1], in test [2], in [9], in [6] and in [7] was “inactive” throughout. Further, the molecule was classed as inactive in test [5] and in [8].
